Bioassay records from PubChem BioAssay.
MITF primary: human MITF inhibition, primary screen. O75030. AlphaScreen MITF homodimerization, bead proximity signal. inhibition, % at 2.6 µM. 650,000 compounds, 0.91% hits. AID 1259374; in the data active = inhibition above about 50%;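 also: 0% = vehicle wells with protein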
GPR151 activ: activates the human receptor GPR151. Q8TDV0. PathHunter beta-arrestin GPR151 cells, luminescence. activation, % at 11.2 µM. 650,000 compounds, 1% hits. AID 1508602; in the data active = activation above about 4.9%;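 also: 0% = median of compound wells and 100% = cells with positive control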
FBW7 act: human FBW7 E3 ligase activation, primary screen; AlphaScreen FBW7–phospho-cyclin E peptide binding, activator screen; 650,000 compounds, 0.13% hits; normalized activity (activation), % at 26.1 µM; in the data active = normalized activity above about 1.9%;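 also: purified mutant Fbw7 with reduced substrate affinity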
Target sequence (Q969H0 whole entry, looked up): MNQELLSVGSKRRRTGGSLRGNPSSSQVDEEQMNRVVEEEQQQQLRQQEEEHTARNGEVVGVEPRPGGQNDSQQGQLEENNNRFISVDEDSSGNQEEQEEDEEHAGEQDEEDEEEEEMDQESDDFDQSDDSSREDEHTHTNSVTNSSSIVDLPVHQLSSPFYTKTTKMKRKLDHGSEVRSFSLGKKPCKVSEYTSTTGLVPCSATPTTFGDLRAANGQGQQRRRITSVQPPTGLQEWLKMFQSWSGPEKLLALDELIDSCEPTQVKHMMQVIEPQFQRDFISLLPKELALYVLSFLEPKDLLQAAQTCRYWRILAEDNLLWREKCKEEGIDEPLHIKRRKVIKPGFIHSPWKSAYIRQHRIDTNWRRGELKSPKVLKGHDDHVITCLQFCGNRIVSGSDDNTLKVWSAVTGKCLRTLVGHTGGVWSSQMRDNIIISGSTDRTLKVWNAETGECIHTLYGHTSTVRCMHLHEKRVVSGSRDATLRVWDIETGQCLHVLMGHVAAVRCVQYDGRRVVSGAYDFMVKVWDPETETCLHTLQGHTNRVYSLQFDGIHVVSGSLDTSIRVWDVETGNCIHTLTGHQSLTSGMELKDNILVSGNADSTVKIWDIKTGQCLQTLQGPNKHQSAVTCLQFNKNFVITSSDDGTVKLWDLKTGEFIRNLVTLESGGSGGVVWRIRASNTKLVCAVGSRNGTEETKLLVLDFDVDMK
TEAD-YAP inh: TEAD-YAP interaction inhibition. HEK-TIYL cells, TEAD-Gal4/YAP UAS-luciferase luminescence. inhibition, % at 9.12 µM. 640,000 compounds, 1.4% hits; in the data active = inhibition above about 32%;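 also: 0% = median of test compound wells and 100% = reference inhibitor wells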
An asterisk follows results filed as active. The list is not random: actives were taken first. Their share in the collection is about 3.4%.

How did COc1ccc(-c2nc3ccccc3c(=O)n2NC(=O)c2ccc(C(C)(C)C)cc2)cc1 do in these assays?
MITF primary: 1; GPR151 activ: 0; FBW7 act: 0; TEAD-YAP inh: 12

How did Cc1ccc(-n2ncc3c(N4CCCCC4)ncnc32)c(C)c1 do in these assays?
MITF primary: 5; GPR151 activ: 2; FBW7 act: 0; TEAD-YAP inh: -33

Results for Oc1cccc2ccc(/C=C/c3cc4c(cc3Cl)OCO4)nc12 ?
MITF primary: 0; GPR151 activ: -7; FBW7 act: 0; TEAD-YAP inh: 68*

How did S=C(NCc1ccncc1)Nc1cccc(Cl)c1 do in these assays?
MITF primary: -14; GPR151 activ: 1; FBW7 act: 0; TEAD-YAP inh: 3

Results for Oc1ccccc1/C=N\Nc1ccccn1 ?
MITF primary: 82*; GPR151 activ: 1; FBW7 act: -1; TEAD-YAP inh: -70

What do the screens show for `CC(C)N1CCc2c(sc(NC(=O)c3cc4ccccc4oc3=O)c2C(N)=O)C1`?
MITF primary: 10; GPR151 activ: 0; FBW7 act: 0; TEAD-YAP inh: 62*

Results for O=C1NC(=S)S/C1=C/c1cc(Br)c(Br)o1 ?
MITF primary: 51*; GPR151 activ: -1; FBW7 act: -1; TEAD-YAP inh: -2

What do the screens show for `COc1cc(NC(=O)c2ccc(-c3c(C)nn(C)c3C)s2)cc(OC)c1OC`?
MITF primary: 12; GPR151 activ: -1; FBW7 act: 0; TEAD-YAP inh: 51*

How did O=[N+]([O-])c1cccc(S(=O)(=O)N2CCc3ccccc3C2)c1 do in these assays?
MITF primary: 0; GPR151 activ: 1; FBW7 act: 0; TEAD-YAP inh: 1

How did CCN(CC)S(=O)(=O)c1cccc(C(=O)Nc2cccc(NC(=O)c3cccc(S(=O)(=O)N(CC)CC)c3)n2)c1 do in these assays?
MITF primary: 2; GPR151 activ: 0; FBW7 act: 0; TEAD-YAP inh: 12

Results for O=C(Nc1ccc(-c2ccc(N3CCCCC3)nn2)cc1)c1cccs1 ?
MITF primary: 6; GPR151 activ: 0; FBW7 act: 7.4*; TEAD-YAP inh: -17

What do the screens show for `O=C(Cc1c(F)cccc1Cl)NNC(=S)NCc1ccco1`?
MITF primary: 0; GPR151 activ: 0; FBW7 act: 0; TEAD-YAP inh: -1

How did COc1ccc(C(=CCl)c2ccc(OC)cc2)cc1 do in these assays?
MITF primary: -9; GPR151 activ: 2; FBW7 act: 0; TEAD-YAP inh: 42*

What do the screens show for `Nc1nc2c(nc(N3CCOCC3)n2C2OC(CO)C(O)C2O)c(=O)[nH]1` (configuration not stated)?
MITF primary: 10; GPR151 activ: -1; FBW7 act: 2.3*; TEAD-YAP inh: 4

Results for COc1ccc(N2C(=O)CC(Sc3nc(C)c4ccccc4n3)C2=O)cc1 (configuration not stated) ?
MITF primary: -4; GPR151 activ: 0; FBW7 act: 1; TEAD-YAP inh: 53*

Results for O=C(NCc1cccc(C(F)(F)F)c1)C1CCN(c2ccc(Nc3ccc(-n4ccnc4)cc3)nn2)CC1 ?
MITF primary: 11; GPR151 activ: -3; FBW7 act: 0; TEAD-YAP inh: 35*

Results for O=C(Nc1ccc2c(c1)OCCO2)c1cc(Br)cc(Br)c1I ?
MITF primary: 0; GPR151 activ: 0; FBW7 act: 0; TEAD-YAP inh: 47*

Results for CCc1cc2c(cc3c(=O)n(CC(=O)NCCCN4CCCC4=O)ncn32)s1 ?
MITF primary: 0; GPR151 activ: 1; FBW7 act: 0; TEAD-YAP inh: 1

How did c1ccc(Nc2nc(N3CCC(N4CCOCC4)CC3)nc3c2ncn3-c2ccsc2)cc1 do in these assays?
MITF primary: 11; GPR151 activ: 0; FBW7 act: 0; TEAD-YAP inh: 33*

What do the screens show for `O=C(Nc1ccc([N+](=O)[O-])cc1Cl)c1ccc(Br)o1`?
MITF primary: 2; GPR151 activ: -1; FBW7 act: 0; TEAD-YAP inh: -13

Results for CN(C)S(=O)(=O)N1CCC(Oc2cccc(C(=O)NC3CCCCCC3)c2)CC1 ?
MITF primary: 17; GPR151 activ: 0; FBW7 act: 0; TEAD-YAP inh: 44*

How did COc1ccc(C2C(C#N)=C(N)Oc3c2sc2ccccc32)cc1OC (configuration not stated) do in these assays?
MITF primary: 8; GPR151 activ: 2; FBW7 act: 0; TEAD-YAP inh: 56*

How did CCOc1ccc(C2C(C#N)=C(N)N(c3ccc(OC)cc3)C3=C2C(=O)CCC3)cc1 (configuration not stated) do in these assays?
MITF primary: -1; GPR151 activ: 0; FBW7 act: 0; TEAD-YAP inh: 50*

Results for O=C(CN1CCC(n2nnc3cc(F)ccc32)CC1)Nc1cccc(Cl)c1Cl ?
MITF primary: -7; GPR151 activ: -1; FBW7 act: 0; TEAD-YAP inh: 4

How did COc1ccc2c(c1)C=C(/C=C/C1=CCN(C)CC1)CO2 do in these assays?
MITF primary: -6; GPR151 activ: -4; FBW7 act: 0; TEAD-YAP inh: -44

How did COc1ccc(/C=C(\C#N)C(=O)OCC(=O)N2CCCC2)cc1 do in these assays?
MITF primary: -13; GPR151 activ: -1; FBW7 act: 0; TEAD-YAP inh: -2

What do the screens show for `CC(=O)N1CCC(NCCc2ccc(F)cc2)CC1`?
MITF primary: 14; GPR151 activ: 0; FBW7 act: 0; TEAD-YAP inh: -5

What do the screens show for `Cc1nc2cc(NC(=O)N3c4ccccc4CC3C)ccc2n1C` (configuration not stated)?
MITF primary: -5; GPR151 activ: -2; FBW7 act: 0; TEAD-YAP inh: 37*

What do the screens show for `O=c1c(O)cc2c(-c3ccccc3)c3cc(O)c(O)c(Br)c3oc-2c1Br`?
MITF primary: 96*; GPR151 activ: 0; FBW7 act: -1; TEAD-YAP inh: -5

How did Cc1ccnc(NC(c2ccc3cccnc3c2O)c2sccc2C)c1 (configuration not stated) do in these assays?
MITF primary: 22; GPR151 activ: 0; FBW7 act: -1; TEAD-YAP inh: 30

What do the screens show for `Cc1cc2nc(-c3ccc[nH]c3=O)[nH]c2cc1C`?
MITF primary: -11; GPR151 activ: -11; FBW7 act: 0; TEAD-YAP inh: 86*

Results for COc1ccc(/C=C2/C(=O)NC(=O)N(c3ccc(C(C)C)cc3)C2=O)cc1O ?
MITF primary: 2; GPR151 activ: -1; FBW7 act: 1.9*; TEAD-YAP inh: -7
